This note sets out measurements from PubChem BioAssay.

Assay [1] addresses Cell division control protein 42 homolog (Homo sapiens) (UniProt P60953). As to the kind of experiment: activated mutant Cdc42 GTP-binding inhibitors, dose response, biochemical, multiplex bead flow cytometry, Bodipy-FL-GTP (AID 1333).
The target is the same in assay [2]. Description: wildtype Cdc42 GTP-binding inhibitors, dose response, biochemical, multiplex bead flow cytometry, Bodipy-FL-GTP (AID 1334;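 active means fitted half-maximal concentration within the tested range, moderate curve steepness, significant signal drop, and little compound fluorescence or bead-linkage interference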). The settings on record: bead-based flow cytometry, Bodipy-FL-GTP binding to GST-Cdc42; at 100 µM (top of the series) unless noted.
Assay [3] has as its target GTPase HRas (Homo sapiens) (UniProt P01112). As to the kind of experiment: inhibitors of GTP binding to wildtype Ras, dose response, biochemical, multiplex bead flow cytometry (AID 1335;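 active means fitted half-maximal concentration within 10 nM to 100 µM, steepness 0.5 to 2, significant signal drop, low assay interference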). The settings on record: bead-based flow cytometry, Bodipy-GTP binding to GST-Ras; at 100 µM (top of the series) unless noted.
Assay [4] concerns Ras-related protein Rab-7a (dog), GTP binding. Description: Rab7 GTP binding inhibitors, potency, dose response, biochemical, wildtype, multiplex bead flow cytometry (AID 1336; call rule not given here).
The target in assay [5] is Ras-related C3 botulinum toxin substrate 1 (Homo sapiens) (UniProt P63000). Description: wildtype Rac1 GTP binding inhibitors, dose response, biochemical, multiplex bead flow cytometry (AID 1340;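 active means dose curve with midpoint inside tested range, moderate steepness, plateau gap beyond fit error, low compound glow and bead-link interference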). The settings on record: GST-Rac1 beads, Bodipy-FL-GTP binding; at 100 µM (top of the series) unless noted.
The target of assay [6] is GTPase HRas (Homo sapiens) (UniProt P01112). As to the kind of experiment: activated Ras mutant GTP binding inhibitors, dose response, biochemical, multiplex bead flow cytometry (AID 1341;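 active means dose-response curve with midpoint inside the tested range, moderate steepness, significant amplitude and little compound fluorescence or bead-attachment interference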;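 further: GST-tagged constitutively activated Ras mutant immobilized on beads and multiplexed with other GTPases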).
Chain of GTPase HRas (Homo sapiens) (P01112 whole entry, looked up): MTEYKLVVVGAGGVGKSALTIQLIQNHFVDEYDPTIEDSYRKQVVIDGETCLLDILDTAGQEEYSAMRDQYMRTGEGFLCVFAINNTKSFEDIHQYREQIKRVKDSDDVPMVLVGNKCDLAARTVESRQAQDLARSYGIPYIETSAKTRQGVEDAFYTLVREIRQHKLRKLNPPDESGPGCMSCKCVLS

For part of these data: Measured potencies and affinities stand elsewhere. Calls of active or inactive are those of the source.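 How the source made its calls, unless noted: active means fitted half-maximal concentration within the tested dose range, moderate curve steepness, a statistically real signal drop, and little compound fluorescence or tag-binding interference; inactive means the rest.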

Chain of Cell division control protein 42 homolog (Homo sapiens) (P60953 whole entry, looked up): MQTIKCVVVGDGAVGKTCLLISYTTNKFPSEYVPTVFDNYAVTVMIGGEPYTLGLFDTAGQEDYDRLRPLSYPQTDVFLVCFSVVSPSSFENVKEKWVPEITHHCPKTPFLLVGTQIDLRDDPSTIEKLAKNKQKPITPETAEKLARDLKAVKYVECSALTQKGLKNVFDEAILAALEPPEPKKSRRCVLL

Consider `O=C(O)c1cc(Sc2ccccc2)nc2ccccc12`, for which the call in assay [1], in assay [4] and in assay [6] was inactive. The same compound showed a fluorescence, percent of control (lower = inhibition) in assay [2] of 56.6%. The compound also registered a GTP binding, percent of control in assay [3] of 81.9%. In assay [5], this compound showed a GTP binding signal, raw median fluorescence (lower = inhibition) (MCF (arbitrary fluorescence units)) of 30.1.
As for `COc1ccc(-n2c(NC(=O)c3ccc(Br)o3)c(C#N)c3nc4ccccc4nc32)cc1`, the result in assay [1], in assay [4] and in assay [6] was inactive. This compound also returned a fluorescence, percent of control (lower = inhibition) in assay [2] of 24.6%. Moreover, the GTP binding, percent of control in assay [3] amounted to 72.7%. The compound also came in with a GTP binding signal, raw median fluorescence (lower = inhibition) (MCF (arbitrary fluorescence units)) in assay [5] of 169.
For `COc1cccc(N2CCN(C(=O)c3cccn4c(=O)c5c(C)c(C)sc5nc34)CC2)c1`, the compound was classed as inactive in assay [1], in assay [4] and in assay [6]. In assay [2], this compound came in with a fluorescence, percent of control (lower = inhibition) of 32.1%. Further, the GTP binding, percent of control in assay [3] was found to be 72.9%. This compound showed a GTP binding signal, raw median fluorescence (lower = inhibition) (MCF (arbitrary fluorescence units)) in assay [5] of 163.
Regarding `C/C(=C1/SC(=S)N(CCC(=O)O)C1=O)c1ccc(O)cc1`, the compound was called inactive in assay [1], in assay [4] and in assay [6]. The same compound showed a fluorescence, percent of control (lower = inhibition) in assay [2] of 29.5%. In assay [3], this compound registered a GTP binding, percent of control of 80.9%. This compound yielded a GTP binding signal, raw median fluorescence (lower = inhibition) (MCF (arbitrary fluorescence units)) in assay [5] of 254.
On to `Cc1nonc1OCCNc1ccc([N+](=O)[O-])cc1[N+](=O)[O-]`, for which the call in assay [1], in assay [4] and in assay [6] was inactive. This compound also registered a fluorescence, percent of control (lower = inhibition) in assay [2] of 50.3%. The compound also registered a GTP binding, percent of control in assay [3] of 63.5%. In assay [5], the GTP binding signal, raw median fluorescence (lower = inhibition) (MCF (arbitrary fluorescence units)) was 209.
For the compound `COc1ccc2o/c(=N/NC(=O)c3cccs3)c(C(N)=O)cc2c1`, the compound was classed as inactive in assay [1], in assay [4] and in assay [6]. The fluorescence, percent of control (lower = inhibition) in assay [2] stood at 28.1%. In assay [3], this compound gave a GTP binding, percent of control of 64.4%. Moreover, the GTP binding signal, raw median fluorescence (lower = inhibition) (MCF (arbitrary fluorescence units)) in assay [5] was 160.
On to `O=C(O)c1ccc(CNCc2cccc(Br)c2)s1`, for which the compound was called inactive in assay [1], in assay [4] and in assay [6]. In addition, the fluorescence, percent of control (lower = inhibition) in assay [2] stood at 62.4%. The GTP binding, percent of control in assay [3] is 89.5%. The same compound came in with a GTP binding signal, raw median fluorescence (lower = inhibition) (MCF (arbitrary fluorescence units)) in assay [5] of 33.7.
`O=C(COc1ncnc2cc([N+](=O)[O-])ccc12)NC(=O)NC1CCCCC1`: the result in assay [1], in assay [4] and in assay [6] was inactive. For the same compound, in assay [2], the fluorescence, percent of control (lower = inhibition) is 31.6%. The GTP binding, percent of control in assay [3] turned out to be 70.8%. Also, the GTP binding signal, raw median fluorescence (lower = inhibition) (MCF (arbitrary fluorescence units)) in assay [5] came to 153.
As for `O=[N+]([O-])c1cccc(S(=O)(=O)N2CCCC2)c1`, the compound was called inactive in assay [1], in assay [4] and in assay [6]. Also, the fluorescence, percent of control (lower = inhibition) in assay [2] came out at 52.4%. This compound also registered a GTP binding, percent of control in assay [3] of 63.8%. Besides, the GTP binding signal, raw median fluorescence (lower = inhibition) (MCF (arbitrary fluorescence units)) in assay [5] came to 205.
With `COc1ccc(-n2c(C)cc(/C=C3\SC(=S)N(Cc4ccco4)C3=O)c2C)cc1`, the call in assay [1], in assay [4] and in assay [6] was inactive. Further, in assay [2], the fluorescence, percent of control (lower = inhibition) worked out at 75.8%. This compound also had a GTP binding, percent of control in assay [3] of 89.9%. Further, in assay [5], the GTP binding signal, raw median fluorescence (lower = inhibition) (MCF (arbitrary fluorescence units)) is 230.
On to `Cc1nc2ccc(NC(=O)COc3ccccc3)cc2s1`, for which the outcome in assay [1], in assay [4] and in assay [6] was inactive. In assay [2], this compound had a fluorescence, percent of control (lower = inhibition) of 37.6%. Moreover, the GTP binding, percent of control in assay [3] was 89.8%. Also, the GTP binding signal, raw median fluorescence (lower = inhibition) (MCF (arbitrary fluorescence units)) in assay [5] came out at 271.
Regarding `CCC(=O)N=C1SC2CS(=O)(=O)CC2N1c1cccc(OC)c1` (stereo not given), the compound was called inactive in assay [1], in assay [4] and in assay [6]. The compound further came in with a fluorescence, percent of control (lower = inhibition) in assay [2] of 89%. In addition, the GTP binding, percent of control in assay [3] is 162%. This compound registered a GTP binding signal, raw median fluorescence (lower = inhibition) (MCF (arbitrary fluorescence units)) in assay [5] of 180.
Take `O=C(CNC(=O)c1ccco1)OCN1C(=O)c2ccccc2C1=O`: the call in assay [1], in assay [4] and in assay [6] was inactive. The compound further yielded a fluorescence, percent of control (lower = inhibition) in assay [2] of 52%. Moreover, in assay [3], the GTP binding, percent of control worked out at 66.1%. The compound also showed a GTP binding signal, raw median fluorescence (lower = inhibition) (MCF (arbitrary fluorescence units)) in assay [5] of 220.
As for `O=c1c2ccccc2nc2ccc(NCc3ccco3)nn12`, the call in assay [1], in assay [4] and in assay [6] was inactive. The same compound gave a fluorescence, percent of control (lower = inhibition) in assay [2] of 31.4%. The same compound came in with a GTP binding, percent of control in assay [3] of 71.8%. This compound returned a GTP binding signal, raw median fluorescence (lower = inhibition) (MCF (arbitrary fluorescence units)) in assay [5] of 196.
For `Cc1nc2cc(C(=O)NCc3ccc4c(c3)OCO4)ccc2n1-c1ccc(Br)cc1`, the outcome in assay [1], in assay [4] and in assay [6] was inactive. For the same compound, the fluorescence, percent of control (lower = inhibition) in assay [2] came to 42.6%. In assay [3], the GTP binding, percent of control turned out to be 62.2%. The GTP binding signal, raw median fluorescence (lower = inhibition) (MCF (arbitrary fluorescence units)) in assay [5] was determined as 172.
